Source: PMC5540273 (PLoS ONE, 2017)

Assays:
Conditions in all cases: concentration: 1 μM, replicates: in singlicate; n = 1
NDR1 = test system: T1, NDR1
T1 construct: gene STK38

NDR2 = test system: NDR2
NEK10 = test system: NEK10
NEK11 = test system: NEK11
NEK1 = test system: NEK1
NEK2 = test system: NEK2
NEK3 = test system: NEK3
NEK4 = test system: NEK4
NEK5 = test system: NEK5
NEK6 = test system: NEK6
NEK7 = test system: NEK7
NEK9 = test system: NEK9
NIK = test system: T2, NIK
T2 construct: gene MAP3K14

NIM1 = test system: T3, NIM1
T3 construct: gene MGC42105

NLK = test system: NLK
OSR1 = test system: T4, OSR1
T4 construct: gene OXSR1

PAK1 = test system: PAK1
PAK2 = test system: PAK2
PAK3 = test system: PAK3
PAK4 = test system: PAK4
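Further: KINOMEscan kinase panel screen.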

Row | SMILES | %Inh (NDR1) [%] | %Inh (NDR2) [%] | %Inh (NEK10) [%] | %Inh (NEK11) [%] | %Inh (NEK1) [%] | %Inh (NEK2) [%] | %Inh (NEK3) [%] | %Inh (NEK4) [%] | %Inh (NEK5) [%] | %Inh (NEK6) [%] | %Inh (NEK7) [%] | %Inh (NEK9) [%] | %Inh (NIK) [%] | %Inh (NIM1) [%] | %Inh (NLK) [%] | %Inh (OSR1) [%] | %Inh (PAK1) [%] | %Inh (PAK2) [%] | %Inh (PAK3) [%] | %Inh (PAK4) [%]
1 | Cn1ccc2ncnc(Oc3ccc(NC(=O)Nc4ccccc4)cc3)c21 | 9 | 0 | 18 | 0 | 0 | 3 | 12 | 0 | 0 | 0 | 0 | 0 | 6 | 0 | 11 | 0 | 10 | 17 | 40 | 10
2 | COc1cc2nccc(Nc3ccc(NC(=O)c4ccc(C)cc4)c(O)c3)c2cc1OC.Cl [GW440132] | 0 | 0 | 0 | 0 | 2 | 0 | 0 | 0 | 14 | 0 | 0 | 14 | 15 | 7 | 0 | 17 | 0 | 0 | 22 | 0
3 | Cn1ccc2ncnc(Oc3ccc(Nc4nc5ccccc5[nH]4)cc3)c21 | 0 | 10 | 0 | 0 | 0 | 0 | 0 | 99.9 | 0 | 0 | 0 | 0 | 0 | 0 | 4 | 0 | 14 | 0 | 0 | 0
4 | O=c1cc(N2CCOCC2)nc2n(Cc3cccc(Cl)c3Cl)ccn12 [GSK2286295] | 12 | 0 | 0 | 0 | 0 | 4 | 1 | 6 | 4 | 0 | 0 | 27 | 32 | 0 | 28 | 14 | 22 | 11 | 0 | 0
5 | O=S(=O)(c1ccc(-c2ccnc3[nH]ccc23)cc1)N1CCCC1 [GSK846226] | 33 | 38 | 15 | 0 | 12 | 16 | 16 | 0 | 31 | 0 | 20 | 28 | 12 | 0 | 14 | 4 | 0 | 0 | 12 | 0
6 | Fc1cccc(COc2nnc(-c3ccc4c(c3)CCO4)o2)c1 | 0 | 4 | 0 | 0 | 10 | 0 | 12 | 0 | 0 | 0 | 19 | 3 | 0 | 0 | 6 | 0 | 27 | 55 | 16 | 15
7 | Cc1cccc(-c2cc(Nc3ccncc3)c3ccccc3n2)n1 [GSK223675] | 0 | 0 | 0 | 0 | 0 | 0 | 17 | 0 | 0 | 0 | 0 | 8 | 14 | 0 | 10 | 6 | 6 | 2 | 0 | 0
8 | COc1ccccc1CNC(=O)c1cc(C(=O)c2ccccc2C)c[nH]1 [GSK364507] | 0 | 0 | 6 | 0 | 0 | 0 | 8 | 14 | 13 | 17 | 6 | 15 | 12 | 16 | 40 | 8 | 6 | 1 | 0 | 0
